Assay results as given in PubChem BioAssay AID1868 (National Center for Advancing Translational Sciences (NCATS), 2009).
In all, about 270,000 compounds went through this assay and about 20 (0.007%) were called active. Calls come from the whole dose curve; as a rule, active = well fitted inhibition curve with a large enough effect; inconclusive = small, poorly fitted or top-dose-only effect, or effect the other way; inactive = flat fitted curve, though single readings scatter. Only a sample is shown.

Target: Galactokinase (Homo sapiens) (UniProt P51570)
Sequence (P51570 whole entry, looked up): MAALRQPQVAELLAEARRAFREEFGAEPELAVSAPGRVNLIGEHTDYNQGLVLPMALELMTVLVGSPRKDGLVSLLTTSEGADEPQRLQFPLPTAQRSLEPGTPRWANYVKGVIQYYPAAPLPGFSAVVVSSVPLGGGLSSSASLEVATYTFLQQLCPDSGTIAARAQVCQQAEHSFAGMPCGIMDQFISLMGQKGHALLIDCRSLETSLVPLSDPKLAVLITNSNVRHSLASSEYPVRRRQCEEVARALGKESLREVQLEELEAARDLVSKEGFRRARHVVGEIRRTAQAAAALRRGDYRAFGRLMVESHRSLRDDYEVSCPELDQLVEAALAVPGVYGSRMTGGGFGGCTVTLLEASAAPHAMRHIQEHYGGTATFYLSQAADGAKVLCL
Test: qHTS Assay for Inhibitors of Human Galactokinase (GALK)
Settings: Purified GALK, Kinase-Glo residual ATP luminescence; series mostly up to 57.5 µM
Outline: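 Quantitative HTS: GALK 5 nM, ATP 35 uM, galactose 100 uM, 1 h room temperature, then luciferase-based ATP detection.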

outcome, inactive:
COc1cccc(OCc2cc(C(=O)N3CCN(C(=O)c4ccco4)CC3)no2)c1
CCOc1ccc(C2C(C#N)=C(N)N(N(C)C)C3=C2C(=O)CCC3)cc1 (stereo unspecified)
CC(=O)c1cccc(NC(=O)CN2C(=O)c3cccnc3Oc3ccc(Cl)cc32)c1
O=C(CN1CCN(S(=O)(=O)c2cc(Cl)ccc2Cl)CC1)c1ccc(O)c(O)c1
COc1ccccc1CCCNC(=O)C1CCC(=O)N(CCN2CCOCC2)C1 (stereo unspecified)
COc1ccc(CCNCc2c(-c3ccccc3)n(C)c3ccccc23)cc1
CCn1nnnc1SCC(=O)Nc1ccc(N(C)C)cc1
O=C(CN1CCCCCC1)Nc1ccc(Br)cc1[N+](=O)[O-]
COCCNC(=O)c1ccc2nc(Cc3ccc(OC)c(OC)c3)oc2c1
CCOc1ccc(C(=O)CCN2CCOCC2)cc1
O=C(c1cc(COc2ccc(F)c(F)c2)on1)N1CCOCC1
Cc1cc(Br)ccc1NC(=S)NC1CCCC1
CC(C)c1ccc(NC2CCCN(C(=O)c3ccncc3)C2)cc1 (stereo unspecified)
CC(=O)c1ccc(OC(=O)N2CCOCC2)cc1
CCC(=O)Nc1ccc2nn(-c3ccc(F)cc3)nc2c1
C=CCc1cccc(/C=N/NC(=O)COc2ccc(-n3cnnn3)cc2)c1O
O=C(Cc1cccs1)Nc1ccc([N+](=O)[O-])cc1
COc1ccc(N2CCN(C3CCCCC3NS(=O)(=O)c3ccccc3)CC2)cc1 (stereo unspecified)
CN(C)CCCNC(=S)N1CCC(c2nc3ccccc3[nH]2)CC1
COc1ccc(OCc2cc(C(=O)NCC3(C)COC3)no2)c(Cl)c1
O=C(N/C(=C\c1ccc([N+](=O)[O-])cc1)C(=O)N1CCCCC1)c1ccco1
c1ccc(-c2ccc(OCCN3CCOCC3)cc2)cc1
COc1cc(C(=S)N2CCOCC2)cc(OC)c1OC(=O)c1ccc([N+](=O)[O-])cc1[N+](=O)[O-]
Cc1ccc(-c2noc(C3CCCN(C(=O)c4cccc(Cl)c4)C3)n2)o1 (stereo unspecified)
C/C(=N\NC(=O)c1ccoc1C)c1ccccc1O
Cc1ccc(CNC(=O)C(=O)c2cn(CC(=O)N3CCCC3)c3ccccc23)cc1
